Reference: PubChem BioAssay (NCI)
Compounds without any hit were thinned out: in the full panel of roughly 79,000, 15% have a hit. The source made the active and inactive calls. Cut-off read from the data, not from the text of the source: active = growth inhibition above about 70%; inactive = the rest.

Columns and labels:
[1] = NCI Yeast Anticancer Drug Screen. Data for the rad52 strain (AID 147);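 note: 0% = growth of vehicle-treated control cultures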; details: S. cerevisiae rad52 mutant growth inhibition, stronger effect = higher value
Outline: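 Vehicle-treated cultures served as the reference for growth inhibition of compound-exposed yeast bearing a DNA repair mutation.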

[2] = NCI Yeast Anticancer Drug Screen. Data for the wt1 strain (AID 149);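 note: 0% = growth of vehicle-treated wt1 cultures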; details: S. cerevisiae wt1 strain (SPY 50644) growth inhibition, stronger effect = higher value
Outline: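 Each compound is tested on wt1 yeast and the loss of growth versus vehicle gives the inhibition value.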

[3] = NCI Yeast Anticancer Drug Screen. Data for the rad50EPP+ strain (AID 151);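 note: 0% = growth of vehicle-treated control cultures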; details: S. cerevisiae rad50 mutant strain, stronger effect = higher value
Outline: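 In this screen, rad50EPP+ yeast were exposed to compounds. Growth inhibition was scored against vehicle-treated controls.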

[4] = NCI Yeast Anticancer Drug Screen. Data for the mgt1 strain (AID 153); details: S. cerevisiae mgt1 mutant growth inhibition, stronger effect = higher value
Outline: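 mgt1 strain exposed; growth vs vehicle control recorded as inhibition.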

[5] = NCI Yeast Anticancer Drug Screen. Data for the rad50 strain (AID 155);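 note: 0% = growth of vehicle-only cultures of the same strain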; details: S. cerevisiae rad50 strain growth inhibition, stronger effect = higher value
Outline: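 Vehicle-treated cultures provide the reference for the growth inhibition reported for compound-exposed, repair-deficient yeast.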

[6] = NCI Yeast Anticancer Drug Screen. Data for the mec2-1 strain (AID 157); details: S. cerevisiae mec2-1 strain, stronger effect = higher value
Outline: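 Vehicle-treated cultures served as reference for growth inhibition of compound-exposed mec2-1 yeast.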

[7] = NCI Yeast Anticancer Drug Screen. Data for the rad14 strain (AID 159);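 note: 0% = growth of vehicle-treated control cultures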; details: S. cerevisiae rad14 strain growth inhibition, stronger effect = higher value
Outline: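 Inhibition of growth is reported for a repair-deficient yeast mutant following compound treatment, calculated relative to cultures that received vehicle.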

[8] = NCI Yeast Anticancer Drug Screen. Data for the sgs1 mgt1 strain (AID 161);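 note: 0% = growth of cultures given vehicle only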; details: S. cerevisiae sgs1 mgt1 strain, stronger effect = higher value
Outline: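 Mutant yeast exposed to compound; growth scored against vehicle-only wells.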

[9] = NCI Yeast Anticancer Drug Screen. Data for the CLN2oe strain (AID 163);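 note: 0% = growth of vehicle-only control cultures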; details: S. cerevisiae CLN2oe strain, stronger effect = higher value
Outline: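 Inhibition relative to vehicle-treated yeast is reported. Cells: strain with genetic alteration in cell-cycle control, grown with compound.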

[10] = NCI Yeast Anticancer Drug Screen. Data for the cln2 rad14 strain (AID 165);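 note: 0% = growth equal to vehicle treated cultures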; details: S. cerevisiae cln2 rad14 strain, stronger effect = higher value
Outline: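 Each compound was tested on cln2 rad14 yeast. Inhibition of growth was calculated against vehicle-exposed controls.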

[11] = NCI Yeast Anticancer Drug Screen. Data for the bub3 strain (AID 167); details: S. cerevisiae bub3 mutant strain, stronger effect = higher value
Outline: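 Mutant yeast screening strain plus compound; vehicle-treated cultures serve as the 0% inhibition reference.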

[12] = NCI Yeast Anticancer Drug Screen. Data for the wt2 strain (AID 169); details: S. cerevisiae wt2 strain growth inhibition, stronger effect = higher value
Outline: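 Inhibition of yeast growth was determined after compound treatment, normalised to controls receiving only vehicle.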

[13] = NCI Yeast Anticancer Drug Screen. Data for the mlh1 strain (AID 171);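 note: 0% = growth of vehicle-treated control cultures of the same strain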; details: S. cerevisiae mlh1 strain growth inhibition, stronger effect = higher value
Outline: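 Vehicle-normalised growth inhibition of a repair- or checkpoint-altered yeast strain following compound treatment.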

[14] = NCI Yeast Anticancer Drug Screen. Data for the sgs1 strain (AID 173);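 note: 0% = growth of vehicle-only control cultures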; details: S. cerevisiae sgs1 mutant, stronger effect = higher value
Outline: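 Screen format: yeast with repair or checkpoint alterations, compound exposure, growth read relative to vehicle.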

[15] = NCI Yeast Anticancer Drug Screen. Data for the rad18 strain (AID 177); details: S. cerevisiae rad18 mutant growth inhibition, stronger effect = higher value
Outline: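 Test articles were incubated with altered yeast defective in DNA damage repair. Results are given as inhibition of growth versus vehicle.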

[16] = at 5.0 µM (retest, dose inferred, filed as 0.5)
[17] = at 50.0 µM (retest, dose inferred, filed as 5.0)

Measured: growth inhibition

O=[N+]([O-])c1cccc2nc3ccccc3c(NCCCN3CCOCC3)c12
inactive: [2]; at 1.2 µM -8% | [2]; at 3.7 µM 38% | [3]; at 1.2 µM 19% | [3]; at 3.7 µM 46% | [4]; at 1.2 µM 16% | [4]; at 3.7 µM 43% | [9]; at 1.2 µM -7% | [9]; at 3.7 µM 46% | [11]; at 1.2 µM -14% | [11]; at 3.7 µM 0% | [11]; [16] 0% | [11]; at 11.0 µM 53% | [12]; at 1.2 µM -1% | [12]; at 3.7 µM 19% | [13]; at 1.2 µM 16% | [13]; at 3.7 µM 54%
active: [1]; at 1.2 µM 95% | [1]; at 3.7 µM 97% | [1]; at 11.0 µM 98% | [1]; at 33.0 µM 98% | [1]; at 100.0 µM 98% | [2]; at 11.0 µM 90% | [2]; at 33.0 µM 97% | [2]; at 100.0 µM 98% | [3]; at 11.0 µM 76% | [3]; at 33.0 µM 92% | [3]; at 100.0 µM 96% | [4]; at 11.0 µM 91% | [4]; at 33.0 µM 97% | [4]; at 100.0 µM 98% | [5]; at 1.2 µM 89% | [5]; at 3.7 µM 94% | [5]; [16] 85% | [5]; at 11.0 µM 96% | [5]; at 33.0 µM 97% | [5]; [17] 97% | [5]; at 50.0 µM 96% | [5]; at 100.0 µM 98% | [6]; at 1.2 µM 90% | [6]; at 3.7 µM 97% | [6]; [16] 91% | [6]; at 11.0 µM 98% | [6]; at 33.0 µM 99% | [6]; [17] 99% | [6]; at 50.0 µM 97.3% | [6]; at 100.0 µM 99% | [7]; at 1.2 µM 98% | [7]; at 3.7 µM 98% | [7]; at 11.0 µM 98% | [7]; at 33.0 µM 98% | [7]; at 100.0 µM 98% | [8]; [16] 92% | [8]; [17] 98% | [8]; at 50.0 µM 96.9% | [9]; at 11.0 µM 92% | [9]; at 33.0 µM 96% | [9]; at 100.0 µM 99% | [10]; [16] 98% | [10]; [17] 99% | [10]; at 50.0 µM 98.4% | [11]; at 33.0 µM 93% | [11]; [17] 97% | [11]; at 50.0 µM 90.1% | [11]; at 100.0 µM 98% | [12]; at 11.0 µM 76% | [12]; at 33.0 µM 96% | [12]; at 100.0 µM 98% | [13]; at 11.0 µM 94% | [13]; at 33.0 µM 98% | [13]; at 100.0 µM 99% | [14]; at 1.2 µM 91% | [14]; at 3.7 µM 94% | [14]; at 11.0 µM 96% | [14]; at 33.0 µM 97% | [14]; at 100.0 µM 98% | [15]; at 1.2 µM 96% | [15]; at 3.7 µM 96% | [15]; at 11.0 µM 97% | [15]; at 33.0 µM 97% | [15]; at 100.0 µM 99%
